GBA activity: Glucocerebrosidase. purified enzyme, resorufin glucoside fluorescence (screen aimed at inhibitors), 20 min. Potency, µM. 48,000 tested, 1.1% active. AID 360, 2006; in the data active = potency below about 15 µM; inconclusive = mostly about 16 µM to 33 µM;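 note: the screen sought inhibitors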
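Wild-type enzyme at 0.2 nM final in 50mM citric acid/KH2PO4, 10mM sodium taurocholate, 0.01% tween-20, pH 5.9, with resorufin beta-D-glucopyranoside at 30 uM final. Compounds titrated, 20 min at RT, red fluorescence read; AC50 from titration.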
Luciferase inh: qHTS Assay for Inhibitors of Firefly Luciferase | Luciferin 4-monooxygenase (Photinus pyralis), P08659 | purified firefly luciferase, luminescence, 8 min | Potency, µM (series often up to 57.1 µM), usual class: inhibitors | 72,000 tested, 2.2% active | AID 411, 2009; active = well fitted inhibition curve with a large enough effect; inconclusive = small, poorly fitted or top-dose-only effect; note: nearly all actives have a fitted effect of over 40% in size
Target sequence (P08659 whole entry, looked up): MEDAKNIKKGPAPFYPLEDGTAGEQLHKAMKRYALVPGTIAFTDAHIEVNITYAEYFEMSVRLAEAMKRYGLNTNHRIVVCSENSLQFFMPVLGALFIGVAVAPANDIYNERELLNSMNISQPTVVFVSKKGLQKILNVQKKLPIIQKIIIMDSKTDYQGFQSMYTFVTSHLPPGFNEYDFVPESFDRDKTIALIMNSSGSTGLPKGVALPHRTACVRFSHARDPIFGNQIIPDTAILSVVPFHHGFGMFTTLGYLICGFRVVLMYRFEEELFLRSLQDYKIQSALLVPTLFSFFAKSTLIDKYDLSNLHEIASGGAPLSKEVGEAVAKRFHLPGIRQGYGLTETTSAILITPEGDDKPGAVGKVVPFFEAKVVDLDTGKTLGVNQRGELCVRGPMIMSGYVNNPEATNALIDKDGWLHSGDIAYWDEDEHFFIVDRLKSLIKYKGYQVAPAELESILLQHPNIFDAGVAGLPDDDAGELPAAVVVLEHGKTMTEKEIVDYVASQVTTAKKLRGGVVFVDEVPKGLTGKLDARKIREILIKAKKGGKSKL
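Titration-based qHTS; buffer 50 mM imidazole pH 7.2, 50 mM KCl, 7 mM MgCl2, 10 uM ATP, 0.01% Tween 20, 0.05% BSA; luciferase/luciferin detector mix added after compound; 8 min, ambient; luminescence.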
PK Bst: Pyruvate Kinase; purified pyruvate kinase, luminescence ATP production; ribose 5-phosphate activator present at AC10; Potency, µM; 51,000 tested, 1.2% active; AID 361, 2006; in the data active = potency below about 11 µM; inconclusive = mostly about 12 µM to 25 µM;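 the screen sought inhibitors and activators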
Hits are given with their value; . = inactive; ? = inconclusive; / = not tested or not shown; ! = not active in a repeat; [ ] = remark or other dose. A selection: hits, their analogues and other compounds. The true share with any hit is near 3.2%.

SMILES	GBA activity	Luciferase inh	PK Bst
Cc1occc1C(=O)Nc1ccccc1C(=O)O	/	.	/
O=C(Nc1ccc(F)c(Cl)c1)c1ccc2c(=O)n3c(nc2c1)CCCCC3	.	?	.
COc1ccccc1CN1CCC2(CC1)CCN(C(C)=O)CC2	/	.[11.4 µM]	/
CCCn1c(=O)c(C)cn2nc(N)nc12	/	.	/
O=C(O)c1cc(-c2ccc3c(c2)OCO3)nc2ccccc12	.	.	.
NCCC[C@@](N)(C(=O)O)C(F)F	/	.	/
Cc1cc(NCCCn2ccnc2)n2nc(-c3ccc(F)cc3)cc2n1	/	13µM	?
CC(=O)O[C@@H]1CC[C@]2(C)C(=C[C@@H]([C@@H]3C=C4C[C@@H](OC(C)=O)CC[C@]4(C)C4=C3[C@H]3C[C@@H]5O[C@@]6(CC[C@H](C)CO6)[C@@H](C)[C@@H]5[C@@]3(C)CC4)C3=C2CC[C@@]2(C)[C@H]4[C@@H](C)[C@]5(CC[C@H](C)CO5)O[C@@H]4C[C@H]32)C1	/	.[11.4 µM]	/
Cc1noc(C)c1C(=O)N1CCC2(CC1)CCN(C(c1ccccc1)c1ccccc1)CC2	/	.[11.4 µM]	/
CCOC(=O)CNc1c(-c2ccc(O)cc2)nc2ccccn12	?	.	.
COc1cc(OC)cc(-c2nnc(Nc3nc4c(F)cccc4s3)o2)c1	.	.	.
O=C(Nc1cccc(Cl)c1)c1ccc2c(=O)n3c(nc2c1)CCCCC3	.	13µM	?
O=C(COc1ccc(Cl)cc1Cl)Nc1ccc(Cl)cn1	/	1.3µM	/
COc1ccccc1CN1CC[C@@]2(CCCN(C(=O)c3cccc(F)c3)C2)C1	/	.[11.4 µM]	/
O=C(O)[C@@H](O)[C@@H](O)[C@H](O)C(=O)CO	/	.[11.4 µM]	/
CCN(CC)c1ccc2cc(NC(=O)CCC(=O)O)c(=O)oc2c1	.	15.8µM	.
O=C(Nc1ccc2oc(-c3ccncc3)nc2c1)c1cccs1	.	.	3.6
CCOC(=O)c1[nH]c2ccc(OCC)cc2c1NC(=O)CN1CCCC(C)C1 (stereo not given)	.	.	.
c1ccc2c(Oc3ccc4c(c3)OCO4)nncc2c1	.	16µM	.
COc1ccc2oc(=O)c(NC(=O)C3CCCCC3)cc2c1	5.23	.	.
c1csc(-c2nn3c(-c4ccncc4)nnc3s2)c1	.	.	/
COc1ccc(-c2cc(C(=O)OCC(=O)N3CCCC3)c3ccccc3n2)cc1	.	20µM	10
CN(c1ccccc1C(=O)O)S(C)(=O)=O	.	.	.
COc1ccc2nc(N3CCCCC3)c(C#N)cc2c1	/	25.1µM	.
Cc1csc(C(C#N)C(=O)c2cc3ccccc3o2)n1 (stereo not given)	.	13µM	?
SMILES	GBA activity	Luciferase inh	PK Bst
N#CC1=C(N)C(C#N)(C#N)C2(CCC3(CC2)OCCO3)C2CC3(CC=C12)OCCO3 (stereo not given)	.	.	.
CCOc1ccc(NC(C)=O)cc1	/	.	/
CC(=O)Nc1ccc2nc(-c3cccs3)[nH]c2c1	/	16µM	/
O=C(O)COCCN1CCN([C@@H](c2ccccc2)c2ccc(Cl)cc2)CC1	/	.	/
CCCCCc1nc2c(=O)n(C)c3ccccc3c2o1	.	.	/
O=C(O)CCC(=O)C(=O)O	/	.[11.4 µM]	/
COc1ccc(OC)c(C(=O)Cn2nnc3ccccc3c2=O)c1	.	.	.
COC(=O)c1sc2ccccc2c1C(=O)OC	.	.	.
O=C(Nc1ccc2nc(-c3ccc(Br)o3)[nH]c2c1)c1cccs1	/	13µM	?
Cc1cc(C(=O)Cn2nnc3ccccc3c2=O)c(C)n1Cc1cccs1	.	6.31µM	5.69
Fc1ccc(-c2nnc(NC3=NCCCCC3)o2)cc1	.	2.5µM	4.5
COc1ccccc1NC(=O)c1oc2ccc(C)cc2c1C	/	15.8µM	/
COCC(=O)N1CCC[C@@]2(CCN(c3ccncc3)C2)C1	/	.[11.4 µM]	/
CCCOC(=O)c1ccc(Nc2cc(C)nc3ncnn23)cc1	.	.	11
CCn1ncc(Br)c1C(=O)Nc1ccc(Cl)cn1	.	.	.
Cc1noc(C)c1-c1nc(NC2CCNCC2)c2ccccc2n1	/	.[2.29 µM]	/
CN1C(=O)NC(c2ccc(O)cc2)C(C(=O)c2cccs2)C1(O)C(F)(F)F (stereo not given)	15	.	.
O=C(c1cnccn1)N1CCC[C@@]2(CCN(c3cccc(-c4ccccc4)c3)C2)C1	/	.[11.4 µM]	/
COc1cccc(C(=O)Nc2cccc(SC)c2)c1	/	12.6µM	/
Cc1nn(-c2nc3ccccc3[nH]2)c(N)c1-c1ccccc1	.	7.94µM	2.85
O=C(O)/C=C\C(=O)Nc1ccccn1	/	.[11.4 µM]	/
CCN1C(=O)N[C@@H](c2ccccc2)C1=O	/	.	/
O=C1c2cccc3c(Cl)ccc(c23)C(=O)N1O	.	.	5.09
Cc1cc2c(nc1C)CCCN2C[C@H](C)O/N=C1/[C@H]2O[C@@H]2[C@@H](O)[C@H]2[C@H]1CCn1c(=O)n(-c3ccccc3)c(=O)n12	/	.[11.4 µM]	/
CC(=O)c1ccc(N2CCN(C(=O)c3cc(-c4ccc5c(c4)OCO5)nc4ccccc34)CC2)cc1	.	7.9µM	/
SMILES	GBA activity	Luciferase inh	PK Bst
COc1ccc(CNc2cc(-c3ccccc3Cl)ncn2)c(OC)c1	/	.[2.29 µM]	/
CCOc1ccc(NC(=O)c2ccccc2CO)cc1	.	?	/
C[C@]12C=CC(=O)C=C1CC[C@@H]1[C@H]3C[C@@H](O)[C@](O)(C(=O)CO)[C@@]3(C)C[C@H](O)[C@]12F	/	.	/
COc1ccc(S(=O)(=O)N2CCCC(C(=O)Nc3ccc(OC)c(OC)c3)C2)cc1 (stereo not given)	.	.	.
Cc1cc(NC(=O)Nc2ccc3c(ccn3C)c2)sn1	/	31.6µM!	/
CN1CCN(c2ccnc(-c3ccc(N(C)C)cc3)n2)CC1	/	.[2.29 µM]	/
Nc1nc2c(nc(Br)n2[C@@H]2O[C@H]3COP(=O)(O)O[C@@H]3[C@H]2O)c(=O)[nH]1	/	.	/
O=C(Nc1ccc2oc(-c3ccncc3)nc2c1)c1ccccc1F	.	.	/
CCN(CCO)C[C@H]1CCC[C@H]2CCCC[C@@H]21	/	.[11.4 µM]	/
O=C(N[C@@H](Cc1ccccc1)C(=O)O)c1cccnc1	/	.	/
CCN(CC)c1ccc2cc(C(=O)Nc3cccnc3N3CCOCC3)c(=O)oc2c1	/	.	.
COc1cccc(-c2nccc(NC3CCNCC3)n2)c1	/	.[2.29 µM]	/
Fc1ccc(-c2nnc(Cc3nnc(-c4ccc(F)cc4)o3)o2)cc1	.	.	.
O=C(Nc1ccc(Nc2ccc3c(c2)C(=O)c2ccccc2C3=O)c2c1C(=O)c1ccccc1C2=O)c1ccccc1	/	.[11.4 µM]	/
CC(=O)Nc1ccc(Oc2ccc3nc(C)[nH]c3c2)cc1	/	.	.
CCOC(=O)CNc1c(-c2ccc(O)cc2)nc2ccc(Cl)cn12	4.1	?	/
COc1ccc(-c2nnc(Nc3nc4c(OC)cccc4s3)o2)cc1	.	10µM	.
Cc1cc(N2CCCN(C)CC2)nc2cc(Cl)ccc12	/	.	/
Fc1ccc(Nc2nc(N3CCOCC3)c3ccccc3n2)cc1	/	.	/
COc1ccccc1Nc1nnc(SCC(=O)N2CCCC2)s1	.	.	.
O=c1cc(-c2ccccc2)nc2nc(CCc3ccccc3)[nH]n12	.	.	.
N#CCSc1nc2cc(C(=O)N3CCCC3)ccc2c(=O)n1Cc1ccccc1	.	.	.
O=C(Cc1cccs1)N1CCN(c2ccccn2)CC1	/	.	/
CN(Cc1ccco1)c1ncnc2ccc(-c3ccccc3C(F)(F)F)cc12	/	.[2.29 µM]	/

Screening results as filed in PubChem.
